Measurements: PubChem BioAssay (EPA / NIEHS)
Where “and” joins values, the source holds several entries; their conditions need not be identical. Identical values can stand only once. Where a structure was tested more than once in an assay, its records may differ in their call. Calls of active or inactive are those of the source. How the source made its calls: active means hit-call score of the fitted dose curve at least 0.9, where 1 is the maximum; inactive means score below 0.9.

Key:
[1] = BSK_3C_SRB: Viability Assessment in the BioMAP Diversity Plus: 3C Assay (AID 2283023); conditions: primary human endothelial cells (HUVEC);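 further: fitted both ways against DMSO so a hit may be signal rise or drop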
Summary of the method: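 Overt cytotoxicity is gauged in parallel confluent HUVEC cultures by SRB total-protein staining at the time of biomarker measurement, 24 h after dosing. Gain or loss of signal is fitted versus DMSO.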

[2] = read-out: Matrix Metallopeptidase 1 (MMP1), MMP1 (gene 4312); test: BSK_BE3C_MMP1: BioMAP Diversity Plus: BE3C Assay for Matrix Metallopeptidase 1 (MMP1) Biomarker Activity (AID 2283024); conditions: primary human bronchial epithelial cells; actives raise or lower the signal
Summary of the method: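 ELISA measurement of MMP-1 after 24 h compound exposure of primary human bronchial epithelial cells. Changes in either direction fitted relative to DMSO; parallel SRB staining checked overt cytotoxicity.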

[3] = BSK_3C_Vis: BioMAP Diversity Plus: 3C Assay for Morphology Visualization (AID 2283025); conditions: primary human endothelial cells (HUVEC);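 further: fitted both ways so gain or loss versus DMSO counts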;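 on AC50: light microscopy image of cell morphology used as background control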
Summary of the method: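 Light-microscopy visualization of HUVEC cultures at 24 h post-treatment, with DMSO as baseline for bidirectional fitting.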

[4] = read-out: Pselectin, SELP (gene 6403); test: BSK_4H_Pselectin: BioMAP Diversity Plus: 4H Assay for Pselectin Biomarker Activity (AID 2283026); conditions: primary human endothelial cells (HUVEC); actives raise or lower the signal
Summary of the method: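 ELISA of surface P-selectin on HUVEC, 24 h after dosing, with parallel SRB staining (0.1% after 10% TCA fixation, 560 nm) for overt cytotoxicity. Activity fitted in both directions relative to DMSO.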

[5] = BSK_4H_SRB: Viability Assessment in the BioMAP Diversity Plus: 4H Assay (AID 2283027); conditions: primary human endothelial cells (HUVEC);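 further: cells exposed to compound for 24 h before staining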;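 on AC50: curves fitted both ways versus DMSO so AC50 may be loss or gain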
Summary of the method: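 Cytotoxicity read-out in primary human endothelial cells: after 24 h compound exposure, cells were TCA-fixed (10%), stained with 0.1% SRB and absorbance taken at 560 nm. Values fitted in both directions relative to DMSO.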

[6] = BSK_BE3C_SRB: Viability Assessment in the BioMAP Diversity Plus: BE3C Assay (AID 2283028); conditions: primary human bronchial epithelial cells;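 on AC50: fitted both ways so AC50 may mark signal gain or loss versus DMSO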
Summary of the method: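 SRB total-protein staining (0.1%, after TCA fixation) of chemically dosed human bronchial epithelial primary cells at 24 h; DMSO serves as the negative control for bidirectional curve fitting.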

[7] = read-out: Thrombomodulin, THBD (gene 7056); test: BSK_3C_Thrombomodulin: BioMAP Diversity Plus: 3C Assay for Thrombomodulin Biomarker Activity (AID 2283029); conditions: primary human endothelial cells (HUVEC); actives raise or lower the signal
Summary of the method: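 ELISA measurement of thrombomodulin on HUVEC surface 24 h after chemical dosing; activity fitted in both directions relative to DMSO vehicle.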

[8] = read-out: Urokinase-type plasminogen activator receptor (uPAR), PLAUR (gene 5329); test: BSK_4H_uPAR: BioMAP Diversity Plus: 4H Assay for Urokinase-type plasminogen activator receptor (uPAR) Biomarker Activity (AID 2283030); conditions: primary human endothelial cells (HUVEC); actives raise or lower the signal
Summary of the method: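 Endpoint derived via bidirectional curve fitting against DMSO baseline; readout was ELISA detection of uPAR on umbilical vein endothelial cells at 24 h post-treatment, with SRB-stained parallel cultures assessing cytotoxicity.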

[9] = read-out: Vascular endothelial growth factor receptor 2 (Homo sapiens) (UniProt P35968); test: BSK_4H_VEGFRII: BioMAP Diversity Plus: 4H Assay for Vascular endothelial growth factor receptor 2 (VEGFR2) Biomarker Activity (AID 2283031); conditions: primary human endothelial cells (HUVEC); actives raise or lower the signal;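 on AC50: cell-surface VEGFR2 protein level quantified by ELISA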
Summary of the method: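 In this multiplexed HUVEC system, biomarker ELISA was performed after 24 h chemical exposure. Parallel SRB staining (TCA fixation, 560 nm) tracked cytotoxicity; DMSO served as baseline.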

[10] = read-out: Human Leukocyte Antigen - DR isotype (HLADR), HLA-DRA (gene 3122); test: BSK_BE3C_HLADR: BioMAP Diversity Plus: BE3C Assay for Human Leukocyte Antigen - DR isotype (HLADR) Biomarker Activity (AID 2283032); conditions: primary human bronchial epithelial cells; actives raise or lower the signal
Summary of the method: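 Cell-surface HLA-DR ELISA readout at 24 h after dosing in the BE3C primary human lung bronchial epithelial system; gain or loss of signal against DMSO, with parallel sulforhodamine B staining of total protein for overt cytotoxicity.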

Measured: AC50

CCCOC(=O)c1ccc(O)cc1
inactive: [1] | [2] | [3] | [4] | [5] | [6] | [7] | [8] | [9] | [10]

CC(C)(C)c1ccc(O)c(C(C)(C)C)c1
active: [1] 9.68 µM | [2] 32.4 µM | [3] 6.71 µM | [4] 7.52 µM | [5] 12.4 µM | [6] 32 µM | [8] 10.6 µM | [10] 28.1 µM
inactive: [7] | [9]

CC(C)(C)c1cc(C(C)(C)C)c(O)c(C(C)(C)C)c1
active: [2] 10.5 µM | [4] 20 µM | [7] 6.29 µM
inactive: [1] | [3] | [5] | [6] | [8] | [9] | [10]

OCCC(F)(F)C(F)(F)C(F)(F)C(F)(F)C(F)(F)C(F)(F)C(F)(F)C(F)(F)F
inactive: [1] | [2] | [3] | [4] | [5] | [6] | [7] | [8] | [9] | [10]
active: [1] 29.1 µM and 19 µM | [2] 48 µM | [4] 14.5 µM and 13.5 µM | [5] 18.2 µM and 15.6 µM | [6] 22.8 µM and 20 µM | [8] 39.7 µM and 27.8 µM | [9] 47.9 µM and 20.6 µM | [10] 18.3 µM and 24.1 µM

Oc1cccc(O)c1
inactive: [1] | [2] | [3] | [4] | [5] | [6] | [7] | [8] | [9] | [10]

CCC(C)(C)C1CCC(O)CC1 (stereo not drawn)
inactive: [1] | [2] | [3] | [4] | [5] | [6] | [7] | [8] | [9] | [10]

CC(=O)NC1(c2cccc(F)c2)CCN(CC[C@@]2(c3ccc(Cl)c(Cl)c3)CN(c3ccccc3)C(=O)CO2)CC1
active: [1] 21.6 µM | [3] 12.7 µM | [4] 20.4 µM | [5] 20.3 µM | [8] 16.6 µM | [10] 24.5 µM
inactive: [2] | [6] | [7] | [9]

NC(=O)N1C(=O)C(C(=O)c2cc(Cl)cs2)c2cc(F)c(Cl)cc21 (stereo not drawn)
active: [1] 14 µM | [2] 2.77 µM | [3] 37.5 µM | [4] 11.4 µM | [5] 15.2 µM | [6] 9.99 µM | [8] 12.7 µM | [10] 2.85 µM
inactive: [7] | [9]

CC[C@H](C)[C@@H](C(=O)O)n1sc2ccccc2c1=O
inactive: [1] | [2] | [3] | [4] | [5] | [6] | [7] | [8] | [9] | [10]

CCCCCCCCC(=O)O
inactive: [1] | [2] | [3] | [4] | [5] | [6] | [7] | [8] | [9] | [10]

CCc1nn(C2CCCCC2)c2cc(C3(C#N)CCC(C(=O)O)CC3)ccc12 (stereo not drawn)
active: [1] 5.08 µM | [3] 39 µM | [4] 4.25 µM | [5] 5.87 µM | [8] 4.94 µM | [10] 31 µM
inactive: [2] | [6] | [7] | [9]

CN(C)C=O
inactive: [1] | [2] | [3] | [4] | [5] | [6] | [7] | [8] | [9] | [10]

C[C@@H]1C[C@H]2[C@@H]3CCC4=CC(=O)C=C[C@]4(C)[C@@]3(F)[C@@H](O)C[C@]2(C)[C@@]1(O)C(=O)COP(=O)(O)O
inactive: [1] | [2] | [3] | [4] | [5] | [6] | [7] | [8] | [9] | [10]
active: [2] 0.1 µM

NC(=O)N(O)[C@@H]1C=C[C@H](Oc2cccc(Oc3ccc(F)cc3)c2)C1
active: [1] 9.5 µM
inactive: [2] | [3] | [4] | [5] | [6] | [7] | [8] | [9] | [10]

CCC(=C(c1ccc(O)cc1)c1ccc(OCCN(C)C)cc1)c1ccccc1
active: [1] 9.01 µM | [2] 12.2 µM | [3] 6.97 µM | [4] 6.16 µM | [5] 8.19 µM | [6] 9.32 µM | [7] 12.8 µM | [8] 7.41 µM | [10] 8.64 µM
inactive: [9]

OCCC(F)(F)C(F)(F)C(F)(F)C(F)(F)C(F)(F)C(F)(F)F
active: [1] 57.7 µM | [4] 46.8 µM | [9] 7.51 µM
inactive: [1] | [2] | [3] | [4] | [5] | [6] | [7] | [8] | [9] | [10]

CCCCCCCCCCCCCCCS(=O)(=O)Oc1ccccc1
inactive: [1] | [2] | [3] | [4] | [5] | [6] | [7] | [8] | [9] | [10]

COCC(C)O (stereo not drawn)
inactive: [1] | [2] | [3] | [4] | [5] | [6] | [7] | [8] | [9] | [10]

OC1CCC(C2CCCCC2)CC1 (stereo not drawn)
inactive: [1] | [2] | [3] | [4] | [5] | [6] | [7] | [8] | [9] | [10]

CC(C)(C)CC(C)(C)c1ccc(O)c(-n2nc3ccccc3n2)c1
inactive: [1] | [2] | [3] | [4] | [5] | [6] | [7] | [8] | [9] | [10]

Cc1cc(C)c(O)c(C)c1
inactive: [1] | [2] | [3] | [4] | [5] | [6] | [7] | [8] | [9] | [10]

C=C(C)C(=O)OCCC(F)(F)C(F)(F)C(F)(F)C(F)(F)C(F)(F)C(F)(F)F
inactive: [1] | [2] | [3] | [4] | [5] | [6] | [7] | [8] | [9] | [10]
active: [5] 20 µM

CCCCCCC(=O)O
inactive: [1] | [2] | [3] | [4] | [5] | [6] | [7] | [8] | [9] | [10]

CC1=C(/C=C/C(C)=C/C=C/C(C)=C/C(=O)O)C(C)(C)CCC1
active: [2] 0.854 µM | [4] 31.7 µM | [10] 20 µM
inactive: [1] | [3] | [5] | [6] | [7] | [8] | [9]

CCCCOCCO
inactive: [1] | [2] | [3] | [4] | [5] | [6] | [7] | [8] | [9] | [10]

O=c1c(-c2ccc(O)cc2)coc2cc(O)ccc12
inactive: [1] | [2] | [3] | [5] | [6] | [7] | [8] | [9] | [10]
active: [4] 20 µM

CC(C)(C)c1cccc(C(C)(C)C)c1O
inactive: [1] | [2] | [3] | [4] | [5] | [6] | [7] | [8] | [9] | [10]

COC(=O)CCCCC(=O)OC
inactive: [1] | [2] | [3] | [4] | [5] | [6] | [7] | [8] | [9] | [10]

COc1ccc([N+](=O)[O-])cc1N
inactive: [1] | [2] | [3] | [4] | [5] | [6] | [7] | [8] | [9] | [10]

CN1CCC[C@H]1c1cccnc1
inactive: [1] | [2] | [3] | [4] | [5] | [6] | [7] | [8] | [9] | [10]

CCOC(=O)CC(O)(CC(=O)OCC)C(=O)OCC
inactive: [1] | [2] | [3] | [4] | [5] | [6] | [7] | [8] | [9] | [10]

CC(=O)CC(C)(C)O
inactive: [1] | [2] | [3] | [4] | [5] | [6] | [7] | [8] | [9] | [10]
